Source: PubChem BioAssay AID1252 (The Scripps Research Institute Molecular Screening Center, 2008)
The other results are listed elsewhere or left out. A number with no mark means an inactive call.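 The calls were made as follows: active = over 50% activation at some tested dose; inactive = under 50% activation at every tested dose.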

Assay: Hsp70 transcriptional activators, dose response, cell-based, HeLa, Hsp70 promoter luciferase, luminescence, triplicate (AID 1252)
Conditions: HeLa hsp70.1pr-luc reporter; series mostly up to 99 µM; activation: at the top concentration

Going from `COc1ccc(NC(=O)/C(Cl)=C(/Cl)S(=O)Cc2ccc(C)cc2)cn1` (centres undefined) to `COc1ccc(CS(=O)/C(Cl)=C(/Cl)C(=O)Nc2ccc(OC)nc2)cc1` (centres undefined), the “activation” value falls from 1.6% to -0.5%.

Going from `O=C(/C=C/Sc1ncn[nH]1)c1ccc(Cl)cc1` to `COCCn1c(C)cc(C(=O)CSc2nc3ccccc3c(=O)n2C(C)COC)c1C` (centres undefined), the “activation” value falls from 3.8% to -0.3%.
